Among the data in PubChem BioAssay are composite z-score and composite Z-score values, retold here.

For one experiment, the target named is Albumin (Bos taurus) (UniProt P02769). The experiment is described as follows: bovine serum albumin binders on microarray, profiling panel, artefact control for SMM control protein annotation, biochemical, small-molecule microarray, Alexa647 label, 635/667 nm fluorescence (AID 1118).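 Note: score merges 667 nm emission intensity and signal-to-noise per printed compound spot.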 The conditions noted are these: BSA-A647 binding, fluorescence 635 nm, higher = more signal.
Albumin (Bos taurus), sequence (P02769 whole entry, looked up): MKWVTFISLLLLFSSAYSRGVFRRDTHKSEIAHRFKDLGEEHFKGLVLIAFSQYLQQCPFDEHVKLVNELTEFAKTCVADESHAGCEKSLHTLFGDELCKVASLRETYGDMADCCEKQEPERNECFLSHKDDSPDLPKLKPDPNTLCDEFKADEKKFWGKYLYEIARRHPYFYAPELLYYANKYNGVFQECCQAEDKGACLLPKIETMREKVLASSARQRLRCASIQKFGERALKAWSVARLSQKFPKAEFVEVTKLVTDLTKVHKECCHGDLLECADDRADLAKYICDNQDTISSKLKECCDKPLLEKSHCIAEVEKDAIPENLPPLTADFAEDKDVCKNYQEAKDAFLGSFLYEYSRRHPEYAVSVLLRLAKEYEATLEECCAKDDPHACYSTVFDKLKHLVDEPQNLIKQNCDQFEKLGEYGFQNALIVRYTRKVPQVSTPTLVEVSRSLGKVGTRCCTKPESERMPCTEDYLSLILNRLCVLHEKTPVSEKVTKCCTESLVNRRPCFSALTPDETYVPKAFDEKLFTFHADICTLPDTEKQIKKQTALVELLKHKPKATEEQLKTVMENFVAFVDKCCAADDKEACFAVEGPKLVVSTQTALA

The nature of experiment [1]: small-molecule microarray binders of probe aXIP, primary screen, biochemical, NeuroSMM set, 635/667 nm fluorescence (AID 1119).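 Note: probe is the protein aXip251-270 applied at 1 µg/mL to compound-printed slides; binding of probe to printed compounds measured as 667 nm fluorescence plus signal to noise.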 The conditions noted are these: higher = more signal, called active from +8 up or from −8 down.
Experiment [2] is described as follows: small-molecule binders of probe aNOTCH3, primary screen, biochemical, small-molecule microarray, 635/667 nm fluorescence (AID 1120).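 Note: probe is a biotin-tagged antibody raised against NOTCH3 rather than NOTCH3 protein; score merges spot fluorescence near 667 nm with spot signal to noise.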 The conditions noted are these: higher = more signal.
A short description of experiment [3]: small-molecule binders of probe aNOTCH2, primary screen, biochemical, small-molecule microarray, 635/667 nm fluorescence (AID 1121).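 Note: score merges feature fluorescence read at 667 nm with its signal to noise.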 The conditions noted are these: higher = more signal.
Experiment [4] concerns the target Carbonic anhydrase 2 (Homo sapiens) (UniProt P00918). Description: CAII small-molecule binders, profiling panel, biochemical, small-molecule microarray, Alexa647-labelled CAII (AID 1122). The conditions noted are these: CAII-A647 binding fluorescence, higher = more signal.
Experiment [5] in a line: COS7 lysate on small-molecule microarray, probe aHis, 635 nm (AID 1123).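 Note: z-score combines 667nm fluorescence intensity with signal-to-noise per printed compound spot.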 The conditions noted are these: COS7 cell lysate, fluorescence, higher = more signal.
Experiment [6] in a line: compound binding in COS7 lysate, probe aLAP1, primary screen, cell lysate, small-molecule microarray (AID 1124).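 Note: lysate comes from COS7 cells expressing LAP1 and is applied at 0.3 µg/mL; score merges spot fluorescence near 667 nm with signal-to-noise over triplicate slides.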 The conditions noted are these: probe aLAP1, fluorescence, higher = more signal.
The subject of the next experiment is Sam68 (KHDRBS1). The experiment is described as follows: Sam68 small-molecule binders, primary screen, biochemical, small-molecule microarray, 635 nm fluorescence (AID 1125).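 Note: score merges 667 nm channel intensity with signal to noise over triplicate slides.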 The conditions noted are these: small-molecule microarray binding, higher = more signal.
In experiment [7] the test system is Chordin-like protein 2 (CHRDL2). The experiment is described as follows: CHRDL2 small-molecule binders, primary screen, biochemical, small-molecule microarray, 635 nm fluorescence (AID 1126).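 Note: printed compound slides probed with Chrdl2 protein at 4 µg/mL for 1 h at 4 C; score merges 667 nm emission intensity with signal to noise over three replicate slides.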 The conditions noted are these: small-molecule microarray binding, fluorescence 635 nm; higher = more signal.
In experiment [8] the target is Concanavalin-A (Canavalia ensiformis) (UniProt P02866). The experiment is described as follows: ConA small-molecule binders, primary screen, artefact control for SMM control protein annotation, biochemical, small-molecule microarray, Alexa647 label, 635 nm (AID 1127).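 Note: z combines 667 nm emission intensity with signal-to-noise across three replicate slides.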 The conditions noted are these: ConA-A647 binding fluorescence, higher = more signal.
Concanavalin-A (Canavalia ensiformis), sequence (P02866 whole entry, looked up): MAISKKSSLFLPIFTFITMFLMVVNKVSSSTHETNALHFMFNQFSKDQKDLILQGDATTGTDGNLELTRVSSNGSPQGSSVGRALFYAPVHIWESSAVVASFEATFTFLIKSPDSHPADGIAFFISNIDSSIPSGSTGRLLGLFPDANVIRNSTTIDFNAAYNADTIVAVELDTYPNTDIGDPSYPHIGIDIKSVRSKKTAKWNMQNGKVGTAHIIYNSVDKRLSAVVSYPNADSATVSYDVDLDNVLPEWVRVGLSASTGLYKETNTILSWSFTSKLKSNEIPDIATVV

Activity calls are given as the source filed them.

`CC=CC(O)C1C=CC2C(=O)N(C)C(=O)C2N1N1CCCCC1` (stereo not given): the composite z-score in the experiment with Albumin (Bos taurus) was 1.01; in [2] it was 0.16; in experiment [3] it was 0.0701; in experiment [4] it was 0.783; in experiment [5], 2.48; in experiment [6] it was 0.466. Moreover, the composite z-score with Sam68 (KHDRBS1) is 1.27; in [7], -0.0061; in experiment [8], 0.915. The composite Z-score in experiment [1] was 0.298 (inactive).
In the case of `O=C1O[C@@H](c2ccccc2)[C@@H](c2ccccc2)N2[C@@H](c3ccc(O)cc3)[C@]3(C(=O)Nc4ccc(C#CCCO)cc43)[C@@H](C(=O)NC[C@H](O)c3ccccc3)[C@H]12`, the composite z-score was 0.273 with Albumin (Bos taurus); -0.158 in [2]; -0.167 in [3]; 0.724 in experiment [4]; -0.112 in experiment [5]; 0.102 in experiment [6]. The figures for the composite z-score (in the experiment on Sam68 (KHDRBS1); in experiment [7]; in [8]) were 0.249, -1.39 and -0.101, respectively. The composite Z-score in experiment [1] is 1.62 (inactive).
As for `C=CCOC(=O)[C@H]1[C@@H]2C(=O)O[C@@H](c3ccccc3)[C@@H](c3ccccc3)N2[C@@H](c2ccc(OCCOC(=O)[C@H]3C[C@H]4C(=O)N[C@@H](Cc5ccccc5)C(=O)N4[C@H]3c3cccc(OCCO)c3)cc2)[C@]12C(=O)Nc1ccc(I)cc12`, the composite z-score was -0.291 in the experiment with Albumin (Bos taurus); 0.071 in experiment [2]; -0.117 in experiment [3]; 0.487 in experiment [4]; -0.0456 in experiment [5]; 0.335 in [6]. The composite z-score with Sam68 (KHDRBS1) turned out to be 1.28; in [7], 1.25; in experiment [8], 1.12. Moreover, the composite Z-score in experiment [1] was 1.02 (inactive).
Take `C=C(C(=O)CC[C@H](OC(=O)c1cccnc1)c1cccc(OCCO)c1)C(C)C`: the composite z-score with Albumin (Bos taurus) is -0.849; in experiment [2] it was -0.0971; in experiment [3], -0.161; in experiment [4], 0.0143; in [5], 0.0609; in [6], -0.0536. Further, the composite z-score is 0.481 in the experiment on Sam68 (KHDRBS1), -0.507 in [7] and -0.0842 in experiment [8]. The composite Z-score in experiment [1] is 0.587 (inactive).
Turning to `CC(C)(C)OC(=O)CC[C@]1(C(=O)O)N=C(c2ccc(OCCCO)cc2)O[C@H]1c1ccccc1`, the composite z-score was 0.419 in the experiment with Albumin (Bos taurus); 0.318 in experiment [2]; -0.203 in [3]; 0.808 in experiment [4]; 0.787 in experiment [5]; 0.448 in [6]. Besides, the results for the composite z-score (in the experiment on Sam68 (KHDRBS1); in experiment [7]; in experiment [8]) were -0.612, -0.556 and 0.206, respectively. In experiment [1], the composite Z-score was -0.179 (inactive).
As to `COc1ccccc1CN1C(=O)c2ccccc2[C@@H](C(=O)NC(C)C)[C@@H]1c1ccc(CO)cc1`, the composite z-score was -0.374 in the experiment with Albumin (Bos taurus); 0.338 in experiment [2]; 0.103 in [3]; 0.535 in [4]; 2.32 in [5]; 1.03 in [6]. The composite z-score with Sam68 (KHDRBS1) was determined as 1.33; in experiment [7], 0.565; in experiment [8] it was 1.16. Moreover, the composite Z-score in experiment [1] is -0.0458 (inactive).
As to `C=C(/C(=C/C[C@@H](OC(=O)c1ccncc1)c1ccc(OCCO)cc1)c1cc(C(=O)OC)ccc1OC)C(C)C`, the composite z-score with Albumin (Bos taurus) was 0.277; in experiment [2], 0.157; in experiment [3], -0.124; in [4], 0.269; in experiment [5], 1.06; in [6], -0.017. The values for the composite z-score (in the experiment with Sam68 (KHDRBS1); in experiment [7]; in experiment [8]) were 1.14, -0.0737 and 0.695, respectively. In addition, the composite Z-score in experiment [1] is 0.443 (inactive).
Take `Cc1ccc(F)cc1S(=O)(=O)N[C@@H]1CCN(Cc2ccc(Oc3ccccc3)cc2)C1`: the composite z-score in the experiment with Albumin (Bos taurus) was -0.274; in experiment [2], 0.154; in experiment [3] it was -0.165; in experiment [4] it was 0.304; in [5] it was -0.13; in experiment [6], -0.305. In addition, the values for the composite z-score (in the experiment on Sam68 (KHDRBS1); in [7]; in experiment [8]) were -0.68, 0.861 and -0.905, respectively. In addition, the composite Z-score in [1] was -0.608 (inactive).
Regarding `CCCN1C(=O)[C@]2(Cc3ccccc3)N=C(c3ccc(OCCCO)cc3)O[C@@H]2c2ccccc21`, the composite z-score with Albumin (Bos taurus) is 0.727; in experiment [2], -0.0345; in [3] it was -0.142; in experiment [4], 0.537; in [5] it was 1.86; in experiment [6] it was 0.335. Also, the figures for the composite z-score (in the experiment with Sam68 (KHDRBS1); in [7]; in experiment [8]) were 1.28, 0.777 and 1.14, respectively. The composite Z-score in experiment [1] is -0.659 (inactive).
As for `CN1C(=O)C2C=CC(C(O)c3c(F)cccc3Cl)N(Nc3ccccc3)C2C1=O` (stereo not given), the composite z-score is 0.956 in the experiment with Albumin (Bos taurus); 0.291 in [2]; 0.0177 in experiment [3]; 0.396 in [4]; 2.84 in experiment [5]; 0.73 in experiment [6]. In addition, the composite z-score amounted to 0.895 in the experiment with Sam68 (KHDRBS1), 0.298 in [7] and 1.18 in experiment [8]. In addition, in [1], the composite Z-score is -0.263 (inactive).
In the case of `CCOC(=O)C1=CC[C@@H](c2ccc([N+](=O)[O-])cc2)N(S(=O)(=O)c2ccc(C)cc2)[C@H]1c1ccccc1`, the composite z-score with Albumin (Bos taurus) is 0.845; in experiment [2], 0.233; in experiment [3], -0.0297; in experiment [4] it was 0.373; in [5], 2.21; in experiment [6], 0.359. Moreover, the composite z-score is 1.28 in the experiment on Sam68 (KHDRBS1), 0.402 in [7] and 0.842 in experiment [8]. The composite Z-score in experiment [1] was 0.312 (inactive).
For `CCOC(=O)C[C@H]1[C@H](OC(=O)c2ccc(-c3ccccc3)cc2)[C@@H](NC(=O)c2ccc3ccccc3n2)c2cc(OCCCO)ccc2N1C(=O)c1ccccc1`, the composite z-score with Albumin (Bos taurus) is 0.58; in experiment [2] it was 0.0916; in experiment [3], -0.0613; in experiment [4], 0.14; in experiment [5], 0.554; in [6], 0.0488. The composite z-score in the experiment with Sam68 (KHDRBS1) was found to be 1.25; in experiment [7], 0.423; in experiment [8] it was 1.04. In experiment [1], the composite Z-score is -0.202 (inactive).
For the compound `CCCC=C(CCC)[C@@H](NP(=O)(c1ccccc1)c1ccccc1)c1ccc(C(F)(F)F)cc1`, the composite z-score with Albumin (Bos taurus) is 0.179; in experiment [2], 0.26; in [3] it was 0.0684; in [4], -0.0457; in [5], 0.442; in experiment [6], 0.207. The composite z-score was 1.14 in the experiment with Sam68 (KHDRBS1), -0.13 in experiment [7] and -0.482 in [8]. The composite Z-score in [1] is -0.349 (inactive).
Regarding `C=CCN1Cc2ccccc2C[C@@]2(N=C(c3ccc(OCCCO)cc3)O[C@H]2c2ccccc2)C1=O`, the composite z-score is 0.247 in the experiment with Albumin (Bos taurus); 0.106 in [2]; -0.0148 in experiment [3]; 0.577 in experiment [4]; 3.06 in experiment [5]; 0.326 in [6]. Moreover, the composite z-score in the experiment on Sam68 (KHDRBS1) stood at 1.3; in experiment [7] it was 0.185; in [8] it was 1.14. Moreover, the composite Z-score in experiment [1] was 0.667 (inactive).
`COC(=O)c1c(CC[C@@H](CO)NC(=O)N[C@H](Cn2cc(-c3ccccc3C)nn2)C(C)C)oc(C(C)=O)c1C(=O)OC`: the composite z-score was 0.119 in the experiment with Albumin (Bos taurus); -0.0731 in experiment [2]; -0.075 in experiment [3]; 0.0708 in experiment [4]; -0.363 in experiment [5]; -0.108 in experiment [6]. The composite z-score in the experiment with Sam68 (KHDRBS1) is -1.08; in [7], -0.767; in experiment [8] it was 0.43. The composite Z-score in experiment [1] was -0.115 (inactive).
As to `C=C[C@H](COC(C)=O)NS(=O)(=O)c1ccc(Br)cc1`, the composite z-score with Albumin (Bos taurus) is 0.0793; in [2], -0.217; in experiment [3], -0.106; in [4] it was -0.111; in experiment [5], -0.0413; in experiment [6], -0.0354. Also, the composite z-score in the experiment with Sam68 (KHDRBS1) was -0.603; in experiment [7] it was 1.14; in experiment [8], 0.43. Also, the composite Z-score in experiment [1] was 0.131 (inactive).
